PubChem BioAssay (NCATS)
A number with no mark means an inactive call. Results filed as inconclusive are left out. This is one part of the list. Entries that show only a call come without a potency. Active and inactive are the calls of the source. Unless noted, calls follow the shape of the dose curve; as a rule, active = well fitted curve in the direction sought with a large enough effect; inconclusive = small, poorly fitted or top-dose-only effect, or another doubt; inactive = no such curve, though single readings can be large; an effect the other way counts as inactive or inconclusive.

Legend:
[1] = target: Luciferin 4-monooxygenase (Photinus pyralis) (UniProt P08659); experiment: Biochemical firefly luciferase enzyme assay for NPC (AID 624030);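 also: purified P. pyralis luciferase at 10 nM with luciferin and ATP substrate; series mostly up to about 59 µM; nearly all actives have a fitted effect of over 70% in size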
Outline: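 Purified P. pyralis luciferase at 10 nM in 50 mM Tris Acetate (final), luminescence read within 5 minutes of enzyme addition to compounds. Activity normalised to PTC124 versus DMSO; concentration-response curves classed by r2, magnitude and activity.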

[2] = target: ATPase family AAA domain-containing protein 5 (Homo sapiens) (UniProt Q96QE3); experiment: qHTS screen for small molecules that inhibit ELG1-dependent DNA repair in human embryonic kidney (HEK293T) cells expressing luciferase-tagged ELG1: Hit Confirmation using MMS Stimulated ELG1 (AID 624249);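 also: cells co-treated with MMS at 10 µM final alongside compound; luminescence of ELG1-luciferase fusion read with Amplight reagent; series mostly up to about 46 µM; nearly all actives have a fitted effect of over 60% in size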
Outline: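 Luminescence read-out (Amplight) of an ELG1-luc reporter in HEK293T cells after 16 h of compound exposure under MMS stimulation at 10 µM final. Inhibition appears as reduced luciferase activity.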

[3] = qHTS screen for small molecules that inhibit ELG1-dependent DNA repair: Hit Confirmation with MMS Viability (AID 624251); also: nearly all actives have a fitted effect of over 60% in size
Outline: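 CellTiter-Glo viability of ELG1-luc HEK293T cells after 16 h with compound plus 10 µM MMS.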

[4] = qHTS for Inhibitors of Ubiquitin-specific Protease USP2a Using CHOP2 as the Reporter: K633 Counterscreen (AID 652168); also: series mostly up to about 57 µM
Outline: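 Detection-system control: fluorescence of K48-linked DiUb-4IQF substrate (100 nM as added) tracked over time, Ex 525/Em 598, with pinned compounds and no enzyme, in pH 8 Tris buffer containing beta-mercaptoethanol and 0.05% Chaps.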

[5] = target: Tumor susceptibility gene 101 protein (Homo sapiens) (UniProt Q99816); experiment: qHTS Assay for Iinhibitors of HIV-1 Budding by Blocking the Interaction of PTAP/TSG101: Hit Validation (AID 651600); also: nearly all actives have a fitted effect of over 70% in size; also: potency is read from the fitted curve at half-maximal effect
Outline: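 Tsg101 binding domain 10 uM + FITC-PTAP peptide 50 nM (final), 10 mM HEPES pH 7.5/0.15 M NaCl/0.01% Tween 20/3 mM EDTA/0.1 mM TCEP; 20 min RT; FP read, FITC filters.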

[6] = qHTS for Inhibitors of Ubiquitin-specific Protease USP2a Using CHOP2 as the Reporter: Cytotox Assay (AID 652170); also: nearly all actives have a fitted effect of over 70% in size; also: potency is read from the fitted curve at half-maximal effect
Outline: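 Cytotoxicity read as ATP luminescence (CellTiter-Glo) after 72 hr compound treatment at 37 deg C. Cells: HCT116, 600/well in DMEM plus 10% FBS. Normalization between DMSO-treated cells and cell-free wells.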

[7] = target: Ubiquitin carboxyl-terminal hydrolase 2 (Homo sapiens) (UniProt O75604); experiment: qHTS for Inhibitors of Ubiquitin-specific Protease USP2a Using CHOP2 as the Reporter: K484 Substrate (AID 652173);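 also: cleavage of internally quenched K48 di-ubiquitin substrate measured as rising fluorescence over time; nearly all actives have a fitted effect of over 70% in size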; also: potency is read from the fitted curve at half-maximal effect
Outline: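 Kinetic fluorescence (Ex 525/Em 598) tracked cleavage of an internally quenched K48 di-ubiquitin substrate, added as a 100 nM solution. The enzyme was added as a 5 nM USP2 solution before compound pinning, with no-enzyme controls. Buffer: Tris pH 8, beta-mercaptoethanol, CHAPS.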

[8] = qHTS assay for environmental chemicals that activate the Aryl hydrocarbon Receptor (AhR) signaling pathway (AID 651777); conditions: 1A2-DRE human hepatoma cells, luciferase, 24 h; activation: active compounds read high; also: nearly all actives have a fitted effect of over 15% in size
Outline: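 Luminescence (One-Glo, 30 min, room temperature) reports AhR-driven luciferase in stably transfected human hepatoma cells bearing DRE and CYP1A2 promoter. Cells (1,200/well) were treated with compound for 24 hr at 37 C in qHTS format.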

[9] = target: Peroxisome proliferator-activated receptor alpha (Homo sapiens) (UniProt Q07869); experiment: qHTS assay for small molecule agonists of the peroxisome proliferator-activated receptor alpha (PPARalpha) signaling pathway (AID 651778); conditions: PathHunter PPARalpha complementation, chemiluminescence, 6 h; max response: active compounds read high
Outline: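 Enzyme-fragment complementation assay in which ligand-bound PPARalpha translocates and forms an active enzyme that generates chemiluminescence. Cells were plated overnight, exposed to compound for 6 hr at 37 C, and then given detection reagent for 60 min at room temperature.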

[10] = qHTS assay for cell viability of HEK293 cells (AID 743288); conditions: ATP luminescence (CellTiter-Glo), 18 h; max response: active compounds read low; also: nearly all actives have a fitted effect of over 50% in size; also: potency is read from the fitted curve at half-maximal effect
Outline: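 ATP luminescence (CellTiter-Glo) reports metabolically competent cell number after parental HEK293 cells, 2,000/well, were treated with DMSO-dissolved compounds for 18 h at 37 C; reagent incubation 30 min, room temperature.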

[11] = qHTS assay for cell viability of the p53RE-bla HCT-116 cell line (AID 743292); also: potency is read from the fitted curve at half-maximal effect; nearly all actives have a fitted effect of over 55% in size
Outline: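 ATP-based luminescent viability (CellTiter-Glo, 30 min RT) after 16 h compound treatment at 37 C of p53RE-bla HCT-116 cells, seeded at 4,000 cells/well and rested 5 h before dosing.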

[12] = qHTS assay for small molecule agonists of the antioxidant response element (ARE) signaling pathway measured by Nrf2-dependant transcriptional activity - cell viability counter screen (AID 720653; active = well fitted curve in the direction sought with a large enough effect in the repeat runs; an effect the other way counts as inactive or inconclusive); conditions: ARE-bla HepG2 viability, CellTiter-Glo ATP luminescence, 16 h; max response: active compounds read low
Outline: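 ARE-bla HepG2 cells treated with compounds for 16 h at 37C; this counter screen measures viability as intracellular ATP by CellTiter-Glo luminescence after 30 min at room temperature.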

Tumor susceptibility gene 101 protein (Homo sapiens), sequence (Q99816 whole entry, looked up, the tested form may be a part): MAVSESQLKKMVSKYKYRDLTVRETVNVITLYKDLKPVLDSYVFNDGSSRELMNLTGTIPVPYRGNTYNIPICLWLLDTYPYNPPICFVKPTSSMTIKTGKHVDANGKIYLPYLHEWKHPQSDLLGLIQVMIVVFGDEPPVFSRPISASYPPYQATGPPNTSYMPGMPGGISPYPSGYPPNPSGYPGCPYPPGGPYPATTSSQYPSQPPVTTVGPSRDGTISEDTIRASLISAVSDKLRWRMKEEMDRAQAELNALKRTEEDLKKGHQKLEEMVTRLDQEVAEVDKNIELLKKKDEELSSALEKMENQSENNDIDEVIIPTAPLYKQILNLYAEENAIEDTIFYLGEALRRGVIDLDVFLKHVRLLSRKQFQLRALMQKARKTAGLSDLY
Ubiquitin carboxyl-terminal hydrolase 2 (Homo sapiens), sequence (O75604 whole entry, looked up): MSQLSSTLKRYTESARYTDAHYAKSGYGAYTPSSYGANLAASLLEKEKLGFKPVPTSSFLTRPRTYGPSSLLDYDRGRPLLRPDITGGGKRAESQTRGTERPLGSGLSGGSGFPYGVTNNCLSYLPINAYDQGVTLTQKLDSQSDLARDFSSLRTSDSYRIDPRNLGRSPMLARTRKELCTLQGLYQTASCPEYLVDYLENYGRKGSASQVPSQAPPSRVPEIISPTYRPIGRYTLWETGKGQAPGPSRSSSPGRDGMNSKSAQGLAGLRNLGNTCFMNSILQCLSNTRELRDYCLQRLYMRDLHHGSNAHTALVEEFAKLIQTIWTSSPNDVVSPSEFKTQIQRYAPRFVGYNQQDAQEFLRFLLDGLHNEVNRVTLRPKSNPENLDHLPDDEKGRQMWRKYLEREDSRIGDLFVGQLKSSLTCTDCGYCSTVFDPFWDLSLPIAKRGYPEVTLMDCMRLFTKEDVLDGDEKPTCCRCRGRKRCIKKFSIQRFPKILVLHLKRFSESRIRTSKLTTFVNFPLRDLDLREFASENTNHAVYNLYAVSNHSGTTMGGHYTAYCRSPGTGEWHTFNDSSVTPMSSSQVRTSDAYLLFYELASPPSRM
Peroxisome proliferator-activated receptor alpha (Homo sapiens), sequence (Q07869 whole entry, looked up, the tested form may be a part): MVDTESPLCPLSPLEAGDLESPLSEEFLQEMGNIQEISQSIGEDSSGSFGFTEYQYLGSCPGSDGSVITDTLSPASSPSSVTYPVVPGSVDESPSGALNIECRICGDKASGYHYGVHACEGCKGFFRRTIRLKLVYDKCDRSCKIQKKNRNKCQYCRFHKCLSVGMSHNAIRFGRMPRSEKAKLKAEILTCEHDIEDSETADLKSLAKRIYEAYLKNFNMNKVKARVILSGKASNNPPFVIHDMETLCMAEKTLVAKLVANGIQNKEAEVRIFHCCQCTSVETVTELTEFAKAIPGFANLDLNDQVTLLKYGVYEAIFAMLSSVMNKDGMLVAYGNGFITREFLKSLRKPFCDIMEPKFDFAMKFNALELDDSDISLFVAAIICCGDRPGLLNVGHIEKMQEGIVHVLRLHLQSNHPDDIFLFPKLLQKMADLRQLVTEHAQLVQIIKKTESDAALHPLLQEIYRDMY
ATPase family AAA domain-containing protein 5 (Homo sapiens), sequence (Q96QE3 whole entry, looked up, the tested form may be a part): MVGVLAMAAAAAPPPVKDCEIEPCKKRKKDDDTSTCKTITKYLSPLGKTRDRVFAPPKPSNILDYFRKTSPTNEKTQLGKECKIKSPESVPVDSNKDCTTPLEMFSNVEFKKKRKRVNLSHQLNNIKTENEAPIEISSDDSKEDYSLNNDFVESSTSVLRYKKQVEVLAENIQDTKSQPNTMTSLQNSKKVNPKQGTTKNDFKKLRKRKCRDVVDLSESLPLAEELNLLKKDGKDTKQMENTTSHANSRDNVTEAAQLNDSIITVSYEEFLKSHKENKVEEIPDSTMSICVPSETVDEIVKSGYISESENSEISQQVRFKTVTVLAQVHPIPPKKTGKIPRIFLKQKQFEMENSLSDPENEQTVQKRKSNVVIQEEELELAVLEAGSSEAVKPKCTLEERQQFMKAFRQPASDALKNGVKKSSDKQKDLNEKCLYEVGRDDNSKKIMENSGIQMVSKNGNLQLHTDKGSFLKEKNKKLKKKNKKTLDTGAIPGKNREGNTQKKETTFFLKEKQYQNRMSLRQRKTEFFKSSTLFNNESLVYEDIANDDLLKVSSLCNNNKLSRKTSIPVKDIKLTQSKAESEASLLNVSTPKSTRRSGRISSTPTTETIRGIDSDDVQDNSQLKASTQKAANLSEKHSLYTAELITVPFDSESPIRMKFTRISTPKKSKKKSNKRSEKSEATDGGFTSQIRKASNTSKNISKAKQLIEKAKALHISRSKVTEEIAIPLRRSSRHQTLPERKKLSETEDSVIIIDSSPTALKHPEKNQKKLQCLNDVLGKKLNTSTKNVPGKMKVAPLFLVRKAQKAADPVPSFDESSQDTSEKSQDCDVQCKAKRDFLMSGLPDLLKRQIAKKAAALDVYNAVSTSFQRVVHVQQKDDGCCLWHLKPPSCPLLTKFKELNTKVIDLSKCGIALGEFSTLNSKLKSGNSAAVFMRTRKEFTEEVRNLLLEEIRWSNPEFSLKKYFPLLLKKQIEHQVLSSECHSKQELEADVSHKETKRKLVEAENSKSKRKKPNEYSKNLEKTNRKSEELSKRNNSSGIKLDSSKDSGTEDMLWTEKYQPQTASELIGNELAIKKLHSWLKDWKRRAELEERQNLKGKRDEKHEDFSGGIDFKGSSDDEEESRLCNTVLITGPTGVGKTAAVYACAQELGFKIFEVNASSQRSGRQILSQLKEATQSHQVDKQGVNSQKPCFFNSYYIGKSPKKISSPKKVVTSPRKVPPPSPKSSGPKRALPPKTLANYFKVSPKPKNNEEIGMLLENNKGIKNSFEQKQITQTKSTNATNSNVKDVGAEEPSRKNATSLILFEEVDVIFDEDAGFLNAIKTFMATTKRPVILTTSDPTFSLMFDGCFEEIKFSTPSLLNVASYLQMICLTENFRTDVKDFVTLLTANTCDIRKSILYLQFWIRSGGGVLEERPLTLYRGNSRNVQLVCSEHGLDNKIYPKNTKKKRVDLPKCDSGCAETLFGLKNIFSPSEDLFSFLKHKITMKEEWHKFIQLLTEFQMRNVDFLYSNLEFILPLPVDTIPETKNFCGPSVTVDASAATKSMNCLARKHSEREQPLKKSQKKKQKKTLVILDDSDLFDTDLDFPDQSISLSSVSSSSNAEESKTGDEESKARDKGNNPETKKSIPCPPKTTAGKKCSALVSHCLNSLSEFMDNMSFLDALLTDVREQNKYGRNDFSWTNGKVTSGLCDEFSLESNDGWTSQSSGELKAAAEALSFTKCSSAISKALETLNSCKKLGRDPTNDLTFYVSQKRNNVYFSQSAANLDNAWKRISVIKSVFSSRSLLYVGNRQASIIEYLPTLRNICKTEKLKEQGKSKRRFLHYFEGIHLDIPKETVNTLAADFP
Luciferin 4-monooxygenase (Photinus pyralis), sequence (P08659 whole entry, looked up): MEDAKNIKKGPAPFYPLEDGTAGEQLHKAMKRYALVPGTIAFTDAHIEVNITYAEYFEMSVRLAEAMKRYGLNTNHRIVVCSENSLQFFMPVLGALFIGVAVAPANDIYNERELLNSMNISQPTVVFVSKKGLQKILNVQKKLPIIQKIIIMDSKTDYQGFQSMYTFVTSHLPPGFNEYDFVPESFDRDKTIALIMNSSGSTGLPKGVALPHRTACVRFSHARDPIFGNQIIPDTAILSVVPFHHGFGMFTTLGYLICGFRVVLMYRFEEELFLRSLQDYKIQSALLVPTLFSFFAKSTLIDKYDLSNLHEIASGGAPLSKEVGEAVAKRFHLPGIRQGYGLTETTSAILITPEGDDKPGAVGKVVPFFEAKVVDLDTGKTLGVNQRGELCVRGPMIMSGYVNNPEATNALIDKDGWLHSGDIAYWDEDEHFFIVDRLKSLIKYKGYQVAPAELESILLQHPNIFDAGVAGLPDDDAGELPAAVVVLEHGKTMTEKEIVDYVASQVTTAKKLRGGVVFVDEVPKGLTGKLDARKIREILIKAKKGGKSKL

## CO/N=C1/CC2(CC3CC(C/C=C(/C)CC(C)/C=C\C=C4\COC5C(O)C(C)=CC(C(=O)O3)C45O)O2)OC(/C(C)=C/C(C)C)C1C (configuration not stated)
[1]
  Potency: inactive

## COc1ccc(CSc2nc(N3CCOCC3)c3c(c2C#N)CC(C)(C)OC3)cc1
[2]
  Potency: inactive
[3]
  Potency: inactive

## CC(=O)Nc1ccc(NC(=O)c2cc(-c3ccc(C)c(C)c3)nc3ccccc23)cc1
[4]
  outcome: inactive

## Cc1cccc(N=Nc2c(O)[nH]c3ccc(F)cc23)c1
[5]
  Potency: inactive

## COc1ccc(C(=O)c2sc3nc(C)cc(-c4cccs4)c3c2N)cc1OC
[5]
  Potency: inactive

## C=C1CCN(c2ccc(C(=O)O)cc2[N+](=O)[O-])CC1
[5]
  Potency: inactive

## CCc1cccc(CC)c1NC(=O)CSc1nnc(C2CC2)n1C
[5]
  Potency: inactive

## O=C(Nc1nc(-c2ccccc2)cs1)c1ccncc1NS(=O)(=O)c1cccs1
[4]
  outcome: inactive
[6]
  Potency: inactive
[7]
  Potency: 3.43 µM (active)

## Cc1ccc(S(=O)(=O)Nc2cnccc2C(=O)Nc2nc(-c3nc4ccccc4s3)cs2)cc1
[4]
  outcome: inactive
[6]
  Potency: inactive
[7]
  Potency: 1.72 µM (active)

## CC/C(=C(\c1ccc(O)cc1)c1ccc(OCCN(C)C)cc1)c1ccccc1
[8]
  activation: -12.4%
[9]
  max response: -2.87%
[10]
  Potency: 25.1 µM (active)
[11]
  Potency: 39.8 µM (active)

## COc1cccc(S(=O)(=O)Nc2cnccc2C(=O)Nc2nc(-c3ccccc3)cs2)c1
[4]
  outcome: inactive
[6]
  Potency: 23.5 µM (active)

## CCC(=O)OC1CCC(C(=O)Nc2ccc([S+](=O)([O-])Nc3nccs3)cc2)CC1 (configuration not stated)
[4]
  outcome: inactive
[6]
  Potency: inactive
[7]
  Potency: inactive

## Cc1ccc(S(=O)(=O)Nc2cnccc2C(=O)Nc2nc(C(=O)O)cs2)cc1
[4]
  outcome: inactive
[6]
  Potency: inactive

## CCCCC(=O)NC1=NC(=O)C(C)(C)S1
[5]
  Potency: inactive

## CC1CCCN(Cc2c(O)ccc3c2O/C(=C\c2ccco2)C3=O)C1 (configuration not stated)
[5]
  Potency: 14.6 µM (active)

## CN1CCc2c(sc3c2C(=O)NC(c2ccccn2)N3)C1 (configuration not stated)
[5]
  Potency: 18.3 µM (active)

## COC(=O)C[C@H]1c2cc(F)ccc2S(=O)(=O)N1c1ccccc1
[5]
  Potency: inactive

## COc1cccc2c1C(=O)c1c(O)c3c(c(O)c1C2=O)CC(O)(C(C)=O)CC3OC1CC(O)C(O)C(C)O1 (configuration not stated)
[5]
  Potency: 13 µM (active)

## O=C1NC(c2ccco2)Nc2sc3c(c21)CCN(Cc1ccccc1)C3 (configuration not stated)
[5]
  Potency: inactive

## Cn1cnc(S(=O)(=O)Nc2cnccc2C(=O)Nc2nc(-c3ccccc3)cs2)c1
[4]
  outcome: inactive
[6]
  Potency: inactive
[7]
  Potency: 19.3 µM (active)

## CCCCCCCC1CCC(=O)O1 (configuration not stated)
[8]
  activation: 4.53%
[12]
  max response: -3.73%
[10]
  max response: -3.73%

## Cc1ccc(/C=C/C(=O)Nc2ccc(S(=O)(=O)Nc3onc(C)c3C)cc2)cc1
[5]
  Potency: inactive

## Cc1ccc(S(=O)(=O)Nc2cnccc2C(=O)Nc2nc(-c3ccc(F)cc3)cs2)cc1
[4]
  outcome: inactive
[6]
  Potency: 20.9 µM (active)

## Cc1ccc(S(=O)(=O)Nc2cnccc2C(=O)Nc2ccc(C#N)cc2)cc1
[4]
  outcome: inactive
[6]
  Potency: inactive
[7]
  Potency: 21.7 µM (active)

## Cc1ccc(-c2csc(Nc3ccc(S(=O)(=O)Nc4nccs4)cc3)n2)cc1C
[4]
  outcome: inactive
[6]
  Potency: inactive
[7]
  Potency: 4.32 µM (active)

## CCOC(=O)c1c(C)oc2c1c(CN1CCN(C(=O)OCC)CC1)c(O)c1ccccc12
[5]
  Potency: inactive

## COc1ccc(C2=CC(c3ccco3)n3ncnc3N2)cc1 (configuration not stated)
[5]
  Potency: inactive

## CCN1CCN(Cc2ccc(NC(=O)Nc3ccccc3OC)cc2)CC1
[5]
  Potency: inactive

## O=C(Nc1nc(-c2ccccc2)cs1)c1ccncc1NS(=O)(=O)c1ccc(Cl)cc1
[4]
  outcome: inactive
[6]
  Potency: inactive
[7]
  Potency: 1.53 µM (active)

## Cc1ccc(CNC(=O)C2CCCN(S(=O)(=O)c3c(C)[nH]c(=O)[nH]c3=O)C2)cc1 (configuration not stated)
[5]
  Potency: inactive

## Nc1cccc(S(=O)(=O)Nc2cnccc2C(=O)Nc2nc(-c3ccccc3)cs2)c1
[4]
  outcome: inactive
[6]
  Potency: inactive
[7]
  Potency: 13.7 µM (active)

## N#Cc1cnc(NS(=O)(=O)c2ccc(NC(=O)Cc3ccc(F)c(Cl)c3)cc2)s1
[4]
  outcome: inactive
[6]
  Potency: inactive
[7]
  Potency: 15.3 µM (active)

## CCn1c(/C=C/c2cc[n+](C)cc2)nc2ccccc21
[5]
  Potency: inactive

## CN(Cc1nccs1)S(=O)(=O)c1ccc(Nc2nc(-c3ccccc3)cs2)cc1
[4]
  outcome: inactive
[6]
  Potency: inactive
